# Assay results: the OligoGym collection
# Target: KRTAP13-2
# Assay: pooled miR-30 sensor sort-seq; sequence = guide strand
# Conditions: shRNA
# Note: reference of the scale not given here.
row,Sequence,sensor-assay potency score (higher = more potent)
1,ACAGCTTCCATAACCCAGGGAT,-0.532
2,TGGTCTGTAACAAGGAGACTGG,-0.828
3,TCCAGATCCATAGCCGAGGGAA,-1.28
4,TAGAGACCCAGAGTAAGTCGTC,0.623
5,AGGTAGTCACCACAGGAGCGGG,-1.51
6,TAGCGCAGGTAGTCACCACAGG,-0.777
7,TAGGCTGGTCTGTAACAAGGAG,-0.634
8,TCGTCTTGCAAGGACTGCAGAG,-0.616

# Target: KRTAP4-5
# Assay: as above
# Conditions: shRNA
row,Sequence,sensor-assay potency score (higher = more potent)
1,ATGAATGTGATTGTCTGTCATT,-1.58
2,TTTAATGAATGTGATTGTCTGT,0.174
3,TAGGGTGGCAGCAGGTGGGCTG,-0.712
4,TGGTAGCACACAGACTGGCAGC,-1.41
5,TGGTCTGGCAGCAGCAGGGGCG,-1.72
6,TTAATGAATGTGATTGTCTGTC,0.0544
7,TGGATTCACAGCAATAGGGGCG,-0.512
8,TTATATGAGATCATCACAGTTA,0.439
9,TGGAGATGCAGCAGCTAGGGTG,-1.53
10,ATTCACAGCAATAGGGGCGGCA,-0.786
11,TGCTCAGAGCTGACAGAGCCAC,-1.57
12,TAACATATTTTAATGAATGTGA,-0.0651

# Target: KRTAP4-7
# Assay: as above
# Conditions: shRNA
row,Sequence,sensor-assay potency score (higher = more potent)
1,TCAGTGACAAAACTGGTCCTGC,0.367
2,CTGGACACACAACAGCTGGGGC,-1.77
3,TGACAGAGGACTTGGCCGCAGC,-1.09
4,TAGGGTGGCAGCAGGTCGTCTC,-0.549
5,AGCTGGACACACAACAGCTGGG,-1.49
6,TTGCAGCAGCTGGACATACAGC,-1.51
7,TGGAGATGCAGCACCTAGGGTG,-0.36
8,TAGCAGGTGGTCCTGCAACAGG,-1.7
9,CAGCAGGTCGTCTCACAGCAGC,-2.76
10,TATTGAATGACATCAACCCCAC,-0.0813
11,TGGTCAGAGCACACGGAGCCAC,-1.43
12,TCTGACAGCAGCTGGGGCGGCA,-1.19
13,TGGTCTGACAGCAGCTGGGGCG,-1.46
14,CAGCTGGACACACAACAGCTGG,-1.96
15,CAGGTGGTCTGACAGCAGCTGG,-2.02

# Target: KRTAP5-8
# Assay: as above
# Conditions: shRNA
row,Sequence,sensor-assay potency score (higher = more potent)
1,ACAGGAGCCACAGTCCCCCTTG,-0.958
2,ATGGGCACACAGCAGCTAGAGC,-1.84
3,AGCAGCTAGAGCCACATCCCCC,-1.72
4,TGCAGGGCTTACAACAGCTGGA,-1.15
5,TTACAACAGCTGGACTGGGAAC,-1.86
